The text below walks through data of PubChem BioAssay (EPA / NIEHS).

Structures are written as SMILES. Several values for one entry are separate records, joined by “and”; a condition that tells them apart may be missing. Equal values may be shown once. Some compounds were tested as several samples or in several runs, with calls that do not always agree. Activity calls are given as the source filed them. Rule for the calls: active = hit-call score of the fitted dose curve at least 0.9, where 1 is the maximum; inactive = score below 0.9.

Read-out in assay [1]: Human Leukocyte Antigen - DR isotype (HLADR), HLA-DRA (gene 3122)
Kind of assay: BSK_CASM3C_HLADR: BioMAP Diversity Plus: CASM3C Assay for Human Leukocyte Antigen - DR isotype (HLADR) Biomarker Activity (AID 2283043).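 Note: cell-surface HLA-DR protein level quantified by ELISA.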 The settings on record: primary human coronary artery smooth muscle cells; actives raise or lower the signal.

Read-out in assay [2]: Macrophage colony-stimulating factor (MCSF), CSF1 (gene 1435)
Kind of assay: BSK_CASM3C_MCSF: BioMAP Diversity Plus: CASM3C Assay for Macrophage colony-stimulating factor (MCSF) Biomarker Activity (AID 2283044).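 Note: M-CSF protein amount quantified by ELISA after 24 h exposure.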 As to conditions: primary human coronary artery smooth muscle cells; actives raise or lower the signal.

Read-out in assay [3]: Low-density lipoprotein receptor (LDLR), LDLR (gene 3949)
Kind of assay: BSK_CASM3C_LDLR: BioMAP Diversity Plus: CASM3C Assay for Low-density lipoprotein receptor (LDLR) Biomarker Activity (AID 2283045).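 Note: LDLR protein level on the cell surface quantified by ELISA.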 The settings on record: primary human coronary artery smooth muscle cells; actives raise or lower the signal.

Read-out in assay [4]: Monocyte Chemoattractant Protein-1 (MCP1), CCL2 (gene 6347)
Kind of assay: BSK_CASM3C_MCP1: BioMAP Diversity Plus: CASM3C Assay for Monocyte Chemoattractant Protein-1 (MCP1) Biomarker Activity (AID 2283046).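 Note: MCP-1 level quantified by ELISA 24 h after dosing.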 The settings on record: primary human coronary artery smooth muscle cells; actives raise or lower the signal.

A short description of assay [5]: BSK_CASM3C_Proliferation: Cell Proliferation Assessment in the BioMAP Diversity Plus: CASM3C Assay (AID 2283047).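 Note: sulforhodamine B total protein stain as relative cell number at 560 nm; sub-confluent cells exposed 48 h before staining; fitted both ways against DMSO so gain or loss of cell number.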 As to conditions: primary human coronary artery smooth muscle cells.
Read-out in assay [6]: Monokine induced gamma interferon (MIG), CXCL9 (gene 4283)
The assay can be described thus: BSK_CASM3C_MIG: BioMAP Diversity Plus: CASM3C Assay for Monokine induced gamma interferon (MIG) Biomarker Activity (AID 2283048).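 Note: MIG protein level measured by ELISA.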 As to conditions: primary human coronary artery smooth muscle cells; actives raise or lower the signal.

Read-out in assay [7]: serum amyloid A (SAA), SAA1 (gene 6288)
Kind of assay: BSK_CASM3C_SAA: BioMAP Diversity Plus: CASM3C Assay for serum amyloid A (SAA) Biomarker Activity (AID 2283049).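 Note: SAA protein level quantified by ELISA.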 The settings on record: primary human coronary artery smooth muscle cells; actives raise or lower the signal.

The nature of assay [8]: BSK_CASM3C_SRB: Viability Assessment in the BioMAP Diversity Plus: CASM3C Assay (AID 2283050).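 Note: total protein by SRB staining as cytotoxicity measure in parallel cultures.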 As to conditions: primary human coronary artery smooth muscle cells.
Read-out in assay [9]: Thrombomodulin, THBD (gene 7056)
Kind of assay: BSK_CASM3C_Thrombomodulin: BioMAP Diversity Plus: CASM3C Assay for Thrombomodulin Biomarker Activity (AID 2283051).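 Note: thrombomodulin protein level measured by ELISA 24 h after dosing.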 The settings on record: primary human coronary artery smooth muscle cells; actives raise or lower the signal.

Read-out in assay [10]: Tissue Factor, F3 (gene 2152)
The assay can be described thus: BSK_CASM3C_TissueFactor: BioMAP Diversity Plus: CASM3C Assay for Tissue Factor Biomarker Activity (AID 2283052).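 Note: cell surface tissue factor protein level read by ELISA.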 The settings on record: primary human coronary artery smooth muscle cells; actives raise or lower the signal.

Read-out in assay [11]: Interferon-gamma inducible Protein 10 (IP10), CXCL10 (gene 3627)
The assay can be described thus: BSK_hDFCGF_IP10: BioMAP Diversity Plus: hDFCGF Assay for Interferon-gamma inducible Protein 10 (IP10) Biomarker Activity (AID 2283053). The settings on record: primary human foreskin fibroblasts; actives raise or lower the signal. In a few lines:
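Primary foreskin fibroblasts, human; 24 h compound exposure; IP-10 by ELISA; bidirectional fit vs DMSO.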

Read-out in assay [12]: Urokinase-type plasminogen activator receptor (uPAR), PLAUR (gene 5329)
Kind of assay: BSK_CASM3C_uPAR: BioMAP Diversity Plus: CASM3C Assay for Urokinase-type plasminogen activator receptor (uPAR) Biomarker Activity (AID 2283054).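 Note: cell-surface uPAR protein level quantified by ELISA.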 The settings on record: primary human coronary artery smooth muscle cells; actives raise or lower the signal.

Read-out in assay [13]: Vascular cell adhesion molecule 1 (VCAM1), VCAM1 (gene 7412)
The assay can be described thus: BSK_CASM3C_VCAM1: BioMAP Diversity Plus: CASM3C Assay for Vascular cell adhesion molecule 1 (VCAM1) Biomarker Activity (AID 2283055).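 Note: VCAM-1 protein level quantified by ELISA on the cells.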 The settings on record: primary human coronary artery smooth muscle cells; actives raise or lower the signal.

Read-out in assay [14]: Collagen III, COL3A1 (gene 1281)
The assay can be described thus: BSK_hDFCGF_CollagenIII: BioMAP Diversity Plus: hDFCGF Assay for Collagen III Biomarker Activity (AID 2283056). As to conditions: primary human foreskin fibroblasts; actives raise or lower the signal. Summed up:
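Response relative to DMSO, fitted in both directions, reflects ELISA-measured collagen III in human primary skin fibroblasts 24 h after compound addition.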

Read-out in assay [15]: Epidermal growth factor receptor (EGFR), EGFR (gene 1956)
The assay can be described thus: BSK_hDFCGF_EGFR: BioMAP Diversity Plus: hDFCGF Assay for Epidermal growth factor receptor (EGFR) Biomarker Activity (AID 2283057). The settings on record: primary human foreskin fibroblasts; actives raise or lower the signal. Summed up: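 hDFCGF system, primary human foreskin fibroblasts; compound 24 h; EGFR measured by ELISA; DMSO = negative control/baseline; bidirectional fitting.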

Read-out in assay [16]: Interleukin-8 (IL8), CXCL8 (gene 3576)
Kind of assay: BSK_hDFCGF_IL8: BioMAP Diversity Plus: hDFCGF Assay for Interleukin-8 (IL8) Biomarker Activity (AID 2283058). The settings on record: primary human foreskin fibroblasts; actives raise or lower the signal. Summed up:
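Fibroblast monolayers (human foreskin, hDFCGF) received test chemical for 24 h before ELISA detection of IL-8; either increases or decreases relative to DMSO count as activity.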

Assay [17] can be described thus: BSK_hDFCGF_Proliferation: Cell Proliferation Assessment in the BioMAP Diversity Plus: hDFCGF Assay (AID 2283059).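 Note: curves fitted for both rise and fall of signal versus DMSO baseline.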 The settings on record: primary human foreskin fibroblasts. In a few lines:
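Sub-confluent human foreskin fibroblast cultures receive test chemical […]. Relative cell number is quantified by sulforhodamine B staining (0.1%, after 10% TCA fixation) at 560 nm, with bidirectional fitting referenced to DMSO.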

Read-out in assay [18]: Macrophage colony-stimulating factor (MCSF), CSF1 (gene 1435)
Kind of assay: BSK_hDFCGF_MCSF: BioMAP Diversity Plus: hDFCGF Assay for Macrophage colony-stimulating factor (MCSF) Biomarker Activity (AID 2283060). As to conditions: primary human foreskin fibroblasts; actives raise or lower the signal. In a few lines: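 fibroblasts (human foreskin, primary), 24 h post-dose; M-CSF by ELISA; bidirectional fit, DMSO = baseline.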

Assay [19] in a line: BSK_hDFCGF_SRB: Viability Assessment in the BioMAP Diversity Plus: hDFCGF Assay (AID 2283061).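 Note: cells exposed to compound for 24 h before the read.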 The settings on record: primary human foreskin fibroblasts. Summed up: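 SRB-based viability read on primary human skin fibroblasts at 24 h: TCA fixation, 0.1% dye, 560 nm. Gain or loss of signal is fitted against the DMSO negative control.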
Read-out in assay [20]: TIMP metallopeptidase inhibitor 1 (TIMP1), TIMP1 (gene 7076)
The assay can be described thus: BSK_hDFCGF_TIMP1: BioMAP Diversity Plus: hDFCGF Assay for TIMP metallopeptidase inhibitor 1 (TIMP1) Biomarker Activity (AID 2283062). The settings on record: primary human foreskin fibroblasts; actives raise or lower the signal. Summed up: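 Bidirectional curve fitting against DMSO baseline yielded this endpoint, based on ELISA detection of TIMP-1 in primary human foreskin fibroblasts exposed to compound for 24 h.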

As usually defined, the AC50 is the concentration at which the activity in the assay is half-maximal. Regarding `C=CCOc1c(Br)cc(Br)cc1Br`, the AC50 is 26.8 µM (active) in [1]; 28.3 µM (active) in assay [2]; 20 µM (active) in assay [3]; 32.3 µM (active) in assay [4]; 29.5 µM (active) in assay [5]; 20 µM (active) in assay [7]. In addition, the AC50 in assay [8] is 30.4 µM (active); in assay [10] it was 16.9 µM (active); in assay [11], 35.5 µM (active); in assay [12] it was 33.5 µM (active); in [13], 32.3 µM (active); in assay [14], 20 µM (active). Also, the AC50 in assay [17] is 10.3 µM (active); in assay [18], 12.5 µM (active); in assay [19] it was 25.7 µM (active); in [20] it was 8.19 µM (active). Moreover, the result in [6], in assay [9], in [15] and in assay [16] was inactive.

As to `CC(C)C(=O)C(C)C`, the result in [1], in assay [2], in assay [3], in [4], in [5] and in assay [6] was inactive. In addition, the outcome in assay [7], in assay [8], in assay [9], in assay [10], in assay [11] and in assay [12] was inactive. In addition, the outcome in assay [13], in [14], in assay [15], in [16], in assay [17] and in [18] was inactive. The result in assay [19] and in [20] was inactive.

In the case of `CCO[Si](C)(OCC)OCC`, the result in assay [1], in assay [2], in assay [3], in [4], in [5] and in assay [6] was inactive. For the same molecule, the outcome in assay [7], in assay [8], in assay [9], in assay [10], in assay [11] and in assay [12] was inactive. Moreover, the result in assay [13], in [14], in assay [15], in assay [16], in assay [17] and in assay [18] was inactive. The outcome in assay [19] and in assay [20] was inactive.

Consider `Nc1ccc(N)c(Cl)c1`, for which the outcome in [1], in [3], in assay [4], in [6], in assay [7] and in assay [8] was inactive. Also, the outcome in [10], in assay [12], in assay [14], in [15], in [16] and in assay [20] was inactive. Moreover, the half-maximal activity concentration (AC50) was 8.11 µM (active) and 1.83 µM (active) in [2]; 28.7 µM (active) in [5]; 6.03 µM (active) in assay [6]; 16.1 µM (active) in [8]; 2.9 µM (active) and 3.08 µM (active) in assay [9]; 1.13 µM (active) in assay [10]. Further, the half-maximal activity concentration (AC50) is 16 µM (active) and 20.2 µM (active) in assay [11]; 27.2 µM (active) and 11.1 µM (active) in [13]; 28.4 µM (active) in [14]; 21.4 µM (active) in assay [15]; 9.65 µM (active) in assay [17]; 14.9 µM (active) and 16.5 µM (active) in assay [18]. Further, the AC50 in [19] was 32.3 µM (active) and 32.1 µM (active); in assay [20], 34.2 µM (active).
